Measurements as given in ChEMBL document CHEMBL3988442, “University of Dundee, Small-Polar-MMV Screening Library” (2021).
Screen size: about 38,000 compounds; about 1,200 (3.2%) showed an effect of 50% or more. The median lay at about -58%. This is one part of a sample in which strong results are shown more often than they occur.

The compounds below were run on Plasmodium falciparum (assay: Calibr Malaria Delayed Death Assay SOP). Conditions: concentration 4.99e-06 (unit not given; other assays of the set use mol/L).
Format: functional, organism-based
Set-up: scale not given: in the data most compounds retested in dose-response had high values

Structure (SMILES)	Percent Effect [%]
CN(Cc1cccs1)c1cc(N2CCCC2CO)ncn1 (configuration not stated)	-120.2
Cc1cc(CN2CCC(C3CCN(CCc4ccccc4)C3)CC2)[nH]n1 (configuration not stated)	35.64
COc1c(CNC2(c3noc(C)n3)CCC2)c(C)nn1C.Cl	-62.55
Cc1ccc(NC(=O)Nc2cnc(N3CCN(C)CC3)nc2)cc1	58.27
Fc1cccc(N2CCCC3(C2)CN(c2ncccn2)CCO3)c1.O=C(O)C(F)(F)F.O=C(O)C(F)(F)F (configuration not stated)	69.94
OC(CN1CCN(CC2CCCCC2)CC1)c1ccccc1 (configuration not stated)	2.939
COc1ccccc1CN1CCCC(n2cccn2)C1 (configuration not stated)	31.44
CS(=O)(=O)C1CCN(S(=O)(=O)Cc2cccc(F)c2)CC1	-94.28
Cc1nn(C)c(Cl)c1CN1CCN(c2nccs2)C(C)C1 (configuration not stated)	-15.39
CCC(C)NC(=O)c1cccc(CNCc2csc(C(C)C)n2)c1 (configuration not stated)	46.44
CC(C(=O)Nc1cc(F)ccc1F)N1CCN(Cc2ncc[nH]2)CC1 (configuration not stated)	-135.8
COc1cc2c(cc1CN1C[C@@H](CN3CCOCC3)[C@@H](CO)C1)CCC2	19.43
COc1cc(OC)c(C2CC(=O)Oc3cc(C)[nH]c(=O)c32)c(OC)c1 (configuration not stated)	-23.56
CN(C)c1nc(N)nc(CN2CCCC(c3ccccc3)CC2)n1 (configuration not stated)	53.37
CC(C)c1nc(C2CCCN(C(=O)CCn3ccccc3=O)C2)no1 (configuration not stated)	-110.1
O=C(C1CC2(CCNCC2)CN1)N1CCN(c2cccc(Cl)c2Cl)CC1 (configuration not stated)	78.29
Cc1noc2nc(C3CC3)c(Cl)c(C(=O)O)c12	-135.9
COCCN1CCC2(CC1)COc1ccccc1S(=O)(=O)N(C)C2	-7.731
CC(CN1CCOCC1)NC(=O)NCCc1ccc(Cl)s1 (configuration not stated)	-56.29
CCCNC(=O)c1cccc(CNCc2csc(C(C)(C)C)n2)c1	23.22
CCNc1ncc(CN(Cc2ccccc2)CC(C)CO)cn1 (configuration not stated)	-11.14
CN(CCCc1cc(-c2ccc(F)cc2)n[nH]1)C(=O)CCn1cncn1	-232.6
COc1ccc(C(=O)N2CCC(Nc3cccnn3)CC2)cn1	-79.23

Structure (SMILES)	Percent Effect [%]
CC[C@H]1CN2CC[C@H]1C[C@@H]2CNC(=O)NC1CCCCC1	-27.77
CC(O)CN1CCc2[nH]nc(C(c3ccccc3)c3ccccc3)c2C1 (configuration not stated)	40.85
CCCN1CCC(c2nc3ccc(-c4cccc(F)c4)cn3n2)CC1.O=C(O)C(F)(F)F	31.95
CCN(CC1CCCN(CCc2cccc(OC)c2)C1)C(=O)CO (configuration not stated)	28.13
O=C(c1cccnc1-c1ccoc1)N1C[C@H]2CC[C@@H]1C2	6.669
Cc1cccc(C(C)C)c1NC(=O)NCCN(C(C)C)C(C)C	37.4
CS(=O)(=O)C1(C(=O)NC2CCc3nccn3C2)CCCC1 (configuration not stated)	-116.8
COc1ncc(C2(O)CCN(Cc3cc(F)ccc3F)CC2)c(OC)n1.Cl	-42.34
CCOc1cc(C(=O)NS(=O)(=O)c2cccc(C#N)c2)ccc1OC	-127.1
CN(C)Cc1nc(-n2cnc(C(=O)NC3CCCC3)c2)n2ccccc12	8.682
CC(C)(C(=O)NCCC(=O)O)c1cccc(Br)c1	-14.62
COc1ccc(NCC(=O)NCC(=O)N2CCCC2)c(C(F)(F)F)c1	-93.16
Cc1cnc(NC(=O)c2ccc(-n3ncc(C#N)c3N)cc2)s1	-56.37
O=C(C1CCC1)N1CCC(=O)N(C2CC2)Cc2cc(F)ccc21	-6.345
Clc1ccc(C2(NCc3noc(C4CC4)n3)CCC2)cc1	11.94
COc1ccccc1C1CC(=O)Nc2c1c(=O)[nH]n2C(C)C (configuration not stated)	-127.8
CC(C)(O)CN1CCN(C(=O)c2cccn2Cc2ccccc2)CC1	-70.89
Cc1ncoc1C(=O)N1CC[C@@H](O)[C@@H](O)[C@H](N2CCC(F)(F)CC2)C1	-177.2
Cc1ccc2c(c1)C(NC(C)C)CC21CCNCC1.Cl (configuration not stated)	-48.62
O=C(O)C(F)(F)F.O=C(O)C(F)(F)F.c1cnc(N2CCCC3(CCN(c4ncccn4)C3)C2)nc1 (configuration not stated)	-228.4
O=C(NCCCNC(=O)c1ccccc1)Nc1ccc(F)cc1F	-135.1
Cc1cc(CN2C[C@@H]3COC[C@@H](C(=O)N4CCCCO4)[C@@H]3C2)no1.O=C(O)C(F)(F)F	-37.6
CC(C)C(=O)N1CCCC2(CCCN2CC2CCCC2)C1.O=C(O)C(F)(F)F (configuration not stated)	59.96

Structure (SMILES)	Percent Effect [%]
CC(C)NC(=O)N1CCN(C(=O)NC(C)C)CC2(CNC(=O)C2)C1	-54.94
O=S(=O)(Nc1ccc2c(c1)OCCO2)N1CCCCC1	-170
O=C(NC[C@H]1OC[C@@H]2CN(Cc3ccco3)CC[C@@H]21)c1cscn1.O=C(O)C(F)(F)F	-201.4
Cc1nnc(N2CC[C@@H](OCC3CC3)[C@@H](Cc3ccccc3)C2)s1.O=C(O)C(F)(F)F	84.3
CSc1ccc(-c2nc(CN3CCC(C(N)=O)CC3)c(C)o2)cc1	-89.92
Cc1cc(CN2CCC(CNS(=O)(=O)c3ccc(C)s3)CC2)c(C)o1	87.35
CN(CCn1cnc(-c2ccccc2)c1-c1ncc[nH]1)S(C)(=O)=O	-10.43
COc1cccc(CNC(C)Cn2cccn2)c1OC.Cl (configuration not stated)	-25.91
CC[C@H]1CN2CC[C@H]1C[C@@H]2CNC(=O)Nc1ccccc1	-66.09
Cc1cc(C2CCCN2C(=O)Nc2cn[nH]c2)on1 (configuration not stated)	-46.01
OC1(CN2CCc3nnc(Cc4cccnc4)n3CC2)CCCNC1 (configuration not stated)	-87.58
CN(C(=O)CN1CCCC1Cc1ccccc1)c1ccccc1 (configuration not stated)	20.57
CCC[C@@H]1CN(C(=O)c2ccccc2-c2ncc[nH]2)C[C@H]1N(C)C	-89.87
Fc1ccc(CN2CCn3cc(Cn4cccn4)nc3C2)cc1.O=C(O)C(F)(F)F	43.38
Cc1ccc(C(=O)N2CCOCC3(CCN(C4CCOCC4)C3)C2)o1.O=C(O)C(F)(F)F (configuration not stated)	-106.4
CN(Cc1cccnc1)Cc1cn2c(n1)CN(C1CCOC1)CC2.O=C(O)C(F)(F)F.O=C(O)C(F)(F)F.O=C(O)C(F)(F)F (configuration not stated)	-34.3
Cc1cc(C[C@@H]2COC[C@@H]2NC(=O)Cn2c(=O)oc3ccccc32)on1	-110.9
CC(=O)NC[C@@H]1C=C(C)[C@H](CC(=O)NCCN(C)C)C[C@H]1C(C)C	-26.76
CC1CC(NS(=O)(=O)c2ccc(C(F)(F)F)nc2)C1 (configuration not stated)	-159.1
O=C(NCCc1ccccc1)NCCN1CCC(c2cccs2)CC1	76.7
Cc1sc2nc(C(F)(F)F)nc(N3CCN(C)CC3)c2c1C	10.88
